Screen size: about 310,000 compounds; about 2,600 (0.84%) were called active. This is one part of a sample in which actives are shown more often than they occur.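 How the source made its calls: active means B-score over 3 SD under the library average, and starting fluorescence ratio not unusually high; inactive means the rest.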
Biological target: High affinity choline transporter 1 (Homo sapiens) (UniProt Q9GZV3)
Test: inhibitors of human choline transporter CHT (AID 488975);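 on B-score: choline stimulus applied at its EC90 after an EC20 pre-addition; B-score computed on integrated fluorescence ratio after choline addition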
Conditions: CHT-expressing cells, membrane potential dye, choline response, at 10 µM; hits give low values

Chain of High affinity choline transporter 1 (Homo sapiens) (Q9GZV3 whole entry, looked up): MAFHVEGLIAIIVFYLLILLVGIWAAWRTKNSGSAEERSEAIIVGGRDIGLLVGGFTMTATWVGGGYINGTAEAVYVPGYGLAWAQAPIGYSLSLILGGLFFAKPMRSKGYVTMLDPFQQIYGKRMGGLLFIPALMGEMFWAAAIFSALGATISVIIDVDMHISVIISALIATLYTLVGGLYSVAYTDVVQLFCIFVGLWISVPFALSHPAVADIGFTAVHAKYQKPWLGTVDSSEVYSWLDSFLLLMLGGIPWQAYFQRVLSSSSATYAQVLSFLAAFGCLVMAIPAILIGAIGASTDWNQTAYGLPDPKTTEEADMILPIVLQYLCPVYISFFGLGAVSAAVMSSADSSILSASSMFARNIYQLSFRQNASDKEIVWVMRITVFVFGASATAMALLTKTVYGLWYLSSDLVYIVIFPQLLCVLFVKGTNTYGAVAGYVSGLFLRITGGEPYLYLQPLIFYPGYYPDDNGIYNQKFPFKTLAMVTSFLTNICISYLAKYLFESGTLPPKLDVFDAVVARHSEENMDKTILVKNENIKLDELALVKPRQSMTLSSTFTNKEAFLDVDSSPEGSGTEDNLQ

Row | Structure (SMILES) | B-score
1 | COc1cccc(CNC(=O)C(=O)NCCC2CCCCN2S(=O)(=O)c2ccc(C)cc2)c1 (centres undefined) | inactive
2 | CCOc1ccc(NS(=O)(=O)c2ccc(C(=O)NC3CCN(Cc4ccccc4)CC3)cc2)cc1 | inactive
3 | O=C(Nc1cc(-c2ccccc2)nn1-c1ccccc1F)c1ccc([N+](=O)[O-])cc1 | inactive
4 | COC(=O)c1ccccc1NC(=O)CSc1nc2c(c(=O)[nH]1)CCC2 | inactive
5 | CC(C)Oc1ccc(S(=O)(=O)N2CCOCC2)cc1NC(=O)C1CSC2(C)CCC(=O)N12 (centres undefined) | inactive
6 | COc1ccc(C(=O)c2c(C)oc3cc([N+](=O)[O-])c(O)c([N+](=O)[O-])c23)cc1 | inactive
7 | CC1CN(S(=O)(=O)c2ccc(C(=O)NN3CCN(C)CC3)cc2)CC(C)O1 (centres undefined) | -5.14 (active)
8 | CCOC(=O)C1CCN(C(=O)c2oc3ccc(S(=O)(=O)N4CCCCCC4)cc3c2C)CC1 | inactive
9 | CC(=O)Nc1ccc(C(=O)Nc2cccc(S(=O)(=O)NC3=NCCC3)c2)cc1 | inactive
10 | C[N+](C)(CCCCCC[N+](C)(C)CCCN1C(=O)c2cccc3cccc(c23)C1=O)CCCN1C(=O)c2cccc3cccc(c23)C1=O | inactive
11 | CCCCCN(C(=O)CCC(=O)OCC(=O)NC1CCC(C)CC1)c1c(N)n(CCCC)c(=O)[nH]c1=O (centres undefined) | inactive
12 | O=C(NCCCn1ccnc1)C(=O)c1cn(CC(=O)N2CCCCCC2)c2ccccc12 | -6.23 (active)
13 | Cc1cc(C)c(-c2c(O)c3ccccc3n(C)c2=O)c(C)c1 | inactive
14 | O=C(O)c1ccc(/C=N/NC(=O)c2ccc(Br)cc2)cc1 | inactive
15 | CCS(=O)(=O)C1=NSC2=NC(=O)/C(=C\c3ccc(OS(=O)(=O)c4ccccc4)cc3)C(=N)N21 | -7.46 (active)
16 | O=C(NCCCn1ccnc1)c1ccccc1F | inactive
17 | O=C(Nc1cccc2cccnc12)c1cccc(Cl)c1 | inactive
18 | CCOc1cc(C(=O)Nc2ccc(S(=O)(=O)Nc3cnc4ccccc4n3)cc2)cc(OCC)c1OCC | inactive
19 | COc1cc(OC)cc(C(=O)Nc2ccc(S(=O)(=O)Nc3cc(C)on3)cc2)c1 | inactive
20 | CC(Oc1cccc(Cl)c1)C(=O)Nc1ccc(S(=O)(=O)Nc2ncccn2)cc1 (centres undefined) | inactive
21 | O=C(Nc1nonc1-c1ccc(Cl)cc1)c1ccco1 | -5.55 (active)
22 | COCCn1c(CN(Cc2ccccc2)Cc2ccccc2)nc2c1c(=O)n(C)c(=O)n2C | inactive

Row | Structure (SMILES) | B-score
23 | COc1cc(/C=N/NC(=O)c2cc(-c3ccccc3C)nc3ccccc23)cc(OC)c1O | inactive
24 | COC(=O)CN1C(C)=Nc2ccc(Br)cc2C1c1ccccc1 (centres undefined) | -5.31 (active)
25 | CC1(C)S[C@@H]2[C@H](NC(=O)COc3ccccc3)C(=O)N2C1C(=O)OCc1ccccc1 (some centres undefined) | inactive
26 | CC1CCN(C(=O)CN(c2ccc(Oc3ccccc3)cc2)S(C)(=O)=O)CC1 | -5.53 (active)
27 | COc1cnn(-c2ccc([N+](=O)[O-])cc2)c(=O)c1Cl | inactive
28 | CC(=O)NCC(O)c1ccc([N+](=O)[O-])cc1 (centres undefined) | inactive
29 | O=C(CNC(=O)c1ccccc1Br)NCCSc1ccc(Br)cc1 | inactive
30 | CCOc1ccc(/C=C2\SC(=S)N(NC(=O)c3ccncc3)C2=O)cc1OC | -5.15 (active)
31 | CC(C)n1cnc2c(Nc3cccc(Cl)c3)nc(N(CCO)CCCO)nc21 | -7.57 (active)
32 | CCN(CC)c1ccc(/C=N/Nc2nc(C)cc(C)n2)c(O)c1 | inactive
33 | COc1ccc(OCCC(=O)c2ccc(OC)cc2)cc1 | inactive
34 | Nc1c(C(=O)Nc2ccc3c(c2)OCCO3)nnn1Cc1ccccc1 | inactive
35 | CCN(C(=O)CSc1nnnn1-c1ccccc1OC)C1CCS(=O)(=O)C1 (centres undefined) | inactive
36 | Cn1cccc1C(=O)NNC(=O)COc1ccc(Br)cc1 | inactive
37 | O=C(NCc1ccc(Cl)cc1)C(=O)NCC1CCCN1S(=O)(=O)c1cccs1 (centres undefined) | inactive
38 | O=C(CN1CCN(c2ccc(O)cc2)CC1)Nc1cc(S(=O)(=O)N2CCOCC2)ccc1Cl | inactive
39 | Cc1nc2ccccc2c(=O)n1-c1ccc(NS(=O)(=O)c2ccc(F)cc2F)cc1 | inactive
40 | CC(C)(C)C(=O)/C(C#N)=C/c1ccc(O)cc1 | -5.45 (active)
41 | CC(C)CN(C(=O)COC(=O)c1ccc2ccccc2c1)c1c(N)n(Cc2ccccc2)c(=O)[nH]c1=O | inactive
42 | CN1CCN(NC(=O)c2ccc(S(=O)(=O)N3CCCCCC3)cc2)CC1 | inactive
43 | CCS(=O)(=O)C1=NSC2=NC(=O)/C(=C\c3cc(C)n(-c4cccc(OC)c4)c3C)C(=N)N21 | inactive
44 | Cc1ccc(C(=O)NC2CCCC(C)C2C)cc1S(=O)(=O)N1CCCCC1 (centres undefined) | -9.32 (active)

Row | Structure (SMILES) | B-score
45 | NC(=O)NCCCC(=O)O | inactive
46 | CC1CC(C)CN(S(=O)(=O)c2ccc(C(=O)NN3CCOCC3)cc2)C1 (centres undefined) | inactive
47 | CCOC(=O)C1(CCOc2ccccc2)CCN(Cc2cc(OC)cc(OC)c2)CC1 | inactive
48 | Cc1ccc(NNC(=O)c2cccs2)cc1Cl | -4.98 (active)
49 | CC(C)(C)NC(=O)NC(=O)CN1CCC(Cc2ccccc2)CC1 | -7.19 (active)
50 | COC(=O)c1ccccc1NC(=O)Cn1nc(C(F)(F)F)c2c1CCC2 | -5.17 (active)
51 | CCOc1ccc(S(=O)(=O)Nc2ccc(C(=O)NCCCN3CCCC3=O)cc2)cc1 | inactive
52 | CCOC(=O)N1CCN(S(=O)(=O)c2ccc(OC)cc2)CC1 | inactive
53 | CCOc1ccc(CCNC(=O)COC(=O)C2CCN(c3ccc(C(F)(F)F)cn3)CC2)cc1OCC | inactive
54 | Cc1ccc(C(=O)CN2C(=O)NC3(CCc4ccccc43)C2=O)c(C)c1 (centres undefined) | inactive
55 | Cc1ccccc1N1CC(C(=O)Nc2ccc(S(=O)(=O)N3CCCC3)cc2)CC1=O (centres undefined) | inactive
56 | O=C(Nc1ncccc1O)c1ccc(S(=O)(=O)N2CCCCCC2)cc1 | inactive
57 | COc1ccc2c(c1)O/C(=C\c1ccccc1O)C2=O | inactive
58 | Cn1c(=N)n(CC(O)c2ccccc2)c2ccccc21 (centres undefined) | inactive
59 | COC(=O)[C@@]12CCCN1[C@H](c1ccc(-c3ccc(F)cc3)c(OC)c1)[C@H]1C(=O)N(C)C(=O)[C@H]12 | inactive
60 | CC(C)C[C@H](CO)Nc1nc(N(C)c2cccc(Cl)c2)c2ncn(C(C)C)c2n1 | inactive
61 | O=C(NCc1ccco1)/C(=C/c1ccco1)NC(=O)c1ccccc1 | inactive
62 | O=[N+]([O-])c1cc(Cl)cc(/C=N/NC(=S)Nc2cc(S(=O)(=O)N3CCOCC3)ccc2Cl)c1O | -11.3 (active)
63 | COc1ccc(NC(=O)c2sc(N3CCOCC3)nc2-c2ccccc2)c(OC)c1 | inactive
64 | C/C(=N\NC(N)=S)c1ccncc1 | inactive

Reference: PubChem BioAssay AID488975 (Johns Hopkins Ion Channel Center, 2010)
